ATXN2 expr inh = Primary qHTS for Inhibitors of ATXN expression; HEK-293 ATXN2-luciferase reporter, luminescence, 24 h; Potency, µM (highest dose often 57 µM), for inactives: at the highest dose activity change, negative = inhibition, actives largely listed as inhibitors; 0.72% of 360,000 active; note: % is set by controls: 0 for no effect and ±100 for the full control effect; nearly all actives have a fitted effect of over 55% in size
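qHTS (up to 57 uM final) was run with 24 h compound exposure of reporter cells at 37 °C. Each well was multiplexed: SteadyGlo luminescence measured ATXN2-luciferase expression after a fluorogenic Gly-Phe-AFC viability readout (25 uM final).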
TGFb inhibitor = qHTS for Inhibitors of TGF-b; HepG2 CAGA-GFP TGF-b/SMAD3 reporter, GFP fluorescence, 18 h; TGF-beta stimulated, 500 pg/mL final; Potency, µM (top dose mostly 46.1 µM), for the others: at the top dose activity, negative = inhibition, usual class: inhibitors; 1.2% of 410,000 active; note: % is set by controls: 0 for no effect and ±100 for the full control effect; nearly all actives have a fitted effect of over 65% in size
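GFP signal (ex488/em500-530) from TGF-beta-stimulated HEPG2 CAGA-GFP cells, 500 pg/mL final, 18 h at 37 degrees C in DMEM plus 1% FBS, normalized to unstimulated and DMSO-stimulated controls.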
HepG2 tox = qHTS for Inhibitors of TGF-b: Cytotox Counterscreen. 0.76% of 410,000 active. HepG2 CAGA-GFP viability, ATP luminescence, 18 h. AID 588856, 2011. Potency, µM (series often up to 46.1 µM), inactives show at the top dose activity change, negative = cytotoxicity, hits mostly cytotoxic
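HepG2 CAGA-GFP cells (1000/well, DMEM with 1% FBS) received compound, then TGF-beta at 500 pg/mL final, and were incubated 18 hours at 37 degrees C. Viability was read by CellTiter-Glo luminescence. Media-only wells were set as complete cell-killing and DMSO as no toxicity.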
Nrf2 block = Nrf2 qHTS screen for inhibitors | 2.1% of 360,000 active | A549 ARE-Fluc reporter, luciferase luminescence, 18-24 h | Potency, µM (titrated, usually from 46 µM), inactives show at the top dose activity change, negative = inhibition, usual class: inhibitors; note: % is set by controls: 0 for no effect and ±100 for the full control effect; nearly all actives have a fitted effect of over 60% in size
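Nrf2 function is reported as luminescence of an ARE-controlled luciferase in A549 cells. Compounds were tested at several concentrations, and a CellTiter-Fluor read on the same wells flagged cytotoxicity.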
S2 tox = Viability Counterscreen for Primary qHTS for Inhibitors of ATXN expression. S2 cells (HEK-293 line with an ATXN2-luciferase reporter) viability, CellTiter-Fluor protease fluorescence, 24 h. Potency, µM (highest dose often 56.7 µM), usual class: cytotoxic. 0.49% of 400,000 active. AID 651635, 2014; note: nearly all actives have a fitted effect of over 40% in size
A549 tox = Nrf2 qHTS screen for inhibitors: counterscreen for cytotoxicity; Potency, µM (titrated, usually from 46 µM), inactives show top-dose activity change, negative = cytotoxicity, actives largely listed as inhibitors; A549 ARE-Fluc cells, CellTiter-Fluor viability, 18-24 h; 0.16% of 390,000 active; note: % is set by controls: 0 for no effect and ±100 for the full control effect
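Cytotoxicity counterscreen: CellTiter-Fluor fluorescence was measured in A549 ARE_Fluc cells after 18-24 h of compound exposure in a concentration series. The subsequent BugLite luminescent read reports ARE-luciferase activity.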
* = called active by the depositor; i = inactive; ? = inconclusive; nt = no result shown; ! = not active in a repeat. Hits are enriched below; roughly 3.8% of the tested compounds scored in any of these assays. Calls come from the whole dose curve; as a rule, active = well fitted curve in the direction sought with a large enough effect; inconclusive = small, poorly fitted or top-dose-only effect, or another doubt; inactive = no such curve, though single readings can be large; an effect the other way counts as inactive or inconclusive. Potency is the fitted concentration of half-maximal effect.

SMILES	ATXN2 expr inh	TGFb inhibitor	HepG2 tox	Nrf2 block	S2 tox	A549 tox
CC/C(=N\Nc1ccc([N+](=O)[O-])cc1)c1ccccc1	-9.1%	?	-34.7%	20.6µM*	i	?
COc1cc(OC)c(OC)cc1/C=C/c1cc[n+](C)c2ccccc12	nt	-4.6%	-0.5%	nt	nt	nt
O=C(NC(c1ccc(F)cc1)c1ccc2ccccc2n1)C1CCN(Cc2ccc(Oc3ccccc3)cc2)CC1 (stereo not given)	-32.5%	?	-3.4%	nt	i	nt
Cc1ccc(OCC(=O)Nc2ccc(N3CCN(C(=O)c4ccco4)CC3)cc2)cc1	-24.9%	-23.8%	-19.0%	20.6µM*	i	0.6%
CCOC(=O)C1=C(CN2CCN(c3cccc(OC)c3)CC2)NC(=O)NC1c1ccc(OC)cc1 (stereo not given)	nt	-19.8%	-24.3%	-5.4%	nt	-17.1%
CCOc1ccc(-c2nnc(SCC(=O)NCCC(C)C)nc2-c2ccc(OCC)c(OC)c2)cc1OC	nt	31.0%	-3.4%	nt	nt	-16.7%
COc1ccc(N2CCN(C(=O)c3ccc(COc4ccc([N+](=O)[O-])cc4)o3)CC2)cc1	?	-8.8%	22.5%	23.1µM*	?	-18.5%
O=C(C#Cc1ccccc1)c1cccc([N+](=O)[O-])c1	22.4µM*	?	-28.6%	12.1%	nt	-3.9%
Cc1ccnc2ccc(I)cc12	nt	-1.4%	3.8%	nt	nt	nt
Cc1ccc(Cl)cc1N1CCN(S(=O)(=O)c2ccc3[nH]c4c(c3c2)CCCCC4)CC1	-1.3%	-28.4%	-29.3%	5.6%	i	1.4%
C=CCOC(=O)Nc1snnc1C	-9.4%	1.0%	12.4%	nt	i	2.8%
Cc1ccc(NC(=O)CN2CCc3cc4c(cc3C2)OCCCO4)cc1	-8.1%	-9.8%	4.0%	-4.6%	i	4.9%
O=C(N/N=C/C=C\c1ccccc1[N+](=O)[O-])c1cc(-c2ccc3ccccc3c2)n[nH]1	-30.9%	12.6µM*	8.91µM*	?	?	?
CCC(=O)/C=C1/Sc2ccccc2N1CC	2.8%	-8.5%	7.2%	nt	i	-0.8%
CCn1nnc(NC(=O)c2ccco2)n1	8.1%	-0.8%	5.0%	20.8%	i	-1.8%
CCOC(=O)c1ccc(NC(=O)CSc2nc(=O)n(CCN3CCOCC3)c3c2CCC3)cc1	-8.0%	?	-0.1%	18.4µM*	i	0.5%
CCOc1ccc(Nc2ccnc3cc(Cl)ccc23)cc1	-28.6%	-16.1%	-25.2%	13.0%	i	-2.6%
Cc1cc(/C=N/n2cnnc2)c(C)n1-c1ccc(OCc2ccc(Cl)cc2Cl)cc1	15.8µM*	8.91µM*	-73.7%	nt	i	?
OCCN1CCN(c2ncnc3c2ncn3[C@H]2CN(Cc3ccc(-c4ccccc4)cc3)C[C@@H](CO)O2)CC1	?	-6.2%	-33.9%	nt	nt	nt
CN(C(=O)c1coc(=O)c2ccccc12)c1ccc(F)cc1	0.6%	1.1%	-2.4%	23.1µM*	i	-16.4%
CN(C)c1ccc(/C=C/c2nc3ccccc3s2)cc1	?	12.6µM*!	-68.6%	?	nt	-4.5%
Cc1ccc(-n2[nH]c(C)c(C=NC34CN5CN(CN(C5)C3)C4)c2=O)cc1C	0.8%	8.5%	10µM*	nt	i	1.2%
Cc1ccc(NC(=O)CN2C(=O)C(c3ccc(F)cc3)=NC23CCCCC3)c(C)c1	nt	nt	-30.1%	-26.7%	nt	-9.8%
COc1cc(OC)c2c(-c3ccccc3)cc(=O)oc2c1C(CCN1CCCC(C)C1)c1ccc2c(c1)OCO2 (stereo not given)	?	?	-19.5%	-0.3%	10µM*	-20.7%
CN1CCN(CCCNC(=O)c2cnn(-c3ccccc3)c2C2CCN(C(=O)OC(C)(C)C)CC2)CC1	nt	0.0%	-0.3%	-12.7%	nt	?
